Laboratory results as given in PubChem BioAssay AID504766 (The Scripps Research Institute Molecular Screening Center, 2011).
Several values for one entry are separate records, joined by “and”; a condition that tells them apart may be missing. Equal entries are not always repeated. Hit rate of the full screen: of about 340,000 compounds, about 3,400 (1%) were called active. This is one part of a sample in which actives are shown more often than they occur.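 The calls were made as follows: active = inhibition above the mean over all tested compounds plus 3 SD (cut at about 4.2% in these data); inactive = the rest.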 Where a structure was tested more than once in an assay, its records may differ in their call.

These compounds were tested against Nuclear receptor subfamily 0 group B member 1 (Homo sapiens) (UniProt P51843) (assay: DAX1 (NR0B1) inhibitors, primary screen, cell-based, HEK293, Gal4-DAX1, luciferase luminescence (AID 504766;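 also: 0% = DAX1-transfected cells with DMSO and 100% = empty-vector control cells with DMSO; inhibition shows as a rise in luminescence from relieved DAX1 repression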)). Settings: HEK293 Gal4-DAX1 luciferase reporter, at 6.75 µM, stronger effect = higher value.
Chain of Nuclear receptor subfamily 0 group B member 1 (Homo sapiens) (P51843 207-470 limits assumed): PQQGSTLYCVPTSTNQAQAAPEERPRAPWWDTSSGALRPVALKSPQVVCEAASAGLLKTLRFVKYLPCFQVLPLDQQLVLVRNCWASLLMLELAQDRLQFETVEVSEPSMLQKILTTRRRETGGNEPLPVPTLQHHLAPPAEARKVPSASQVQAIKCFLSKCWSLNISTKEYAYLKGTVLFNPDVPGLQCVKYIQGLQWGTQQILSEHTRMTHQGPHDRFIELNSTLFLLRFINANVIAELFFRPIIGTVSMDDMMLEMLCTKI
With `CC1C/C(=N/NC(=O)c2cccs2)CC(C)(C)C1` (centres undefined) the inhibition was 5.93% (active). In the case of `CC(=O)OCC(COC(C)=O)OC(C)=O`, the inhibition is reported as -0.24% (inactive). In the case of `COc1ccc(C(=O)NNC(=O)c2cnccn2)cc1[N+](=O)[O-]`, the inhibition is reported as 1.76% (inactive). `O=C(C[C@H]1C[C@@H]2c3cc(NC(=O)C4CCC4)ccc3O[C@@H]2[C@H](CO)O1)NC1CCCCC1` was tested, and the inhibition was 1.37% (inactive). For `CN(C)/C=C(/C(=O)c1ccccc1Cl)S(C)(=O)=O`, the inhibition was -0.35% (inactive). For `CC(=O)N1CCN(CCN=CC2=C(O)CC(C)(C)CC2=O)CC1`, the inhibition was 0.1% (inactive). In the case of `c1ccc(-c2ccc3c(c2)NC(C2Nc4cc(-c5ccccc5)ccc4O2)O3)cc1` (centres undefined), the inhibition is reported as -0.52% (inactive). With `CNC(=O)C[C@H]1C(=O)N(c2ccc(OC)cc2)C[C@@H]1Cc1ccccc1` the inhibition was 0.14% (inactive). With `COc1ccc(C(=O)NC2CC(C)(C)NC(C)(C)C2)cc1OC` the inhibition was 0.53% (inactive). `CN(C)CCNc1ccc(-c2n[nH]c(=O)c3ccccc23)cc1[N+](=O)[O-]` was tested, and the inhibition was 4.46% (active). For `CCCn1c(N)c(C(=O)CSc2nnc(Cc3cccs3)n2C2CC2)c(=O)[nH]c1=O`, the inhibition was 0.35% (inactive). `COC(=O)N(C)C[C@@H]1OCc2cnnn2CCCC(=O)N([C@@H](C)CO)C[C@@H]1C` was tested, and the inhibition was 1.06% (inactive). In the case of `O=C(Nc1ncccc1O)c1ccc(S(=O)(=O)N2CCCC2)cc1`, the inhibition is reported as 2.95% (inactive). `CN(C)/C=C(/C(=O)c1ccc(Cl)cc1)S(=O)(=O)c1ccccc1` was tested, and the inhibition was -0.69% (inactive). In the case of `C[C@H]1CN([C@@H](C)CO)C(=O)CCCn2cc(nn2)CO[C@@H]1CN(C)S(=O)(=O)c1ccccc1C#N`, the inhibition is reported as 0.36% (inactive). In the case of `O=C1[C@H]2[C@@H](c3ccc(C(F)(F)F)cc3)N[C@]3(CCCN(Cc4ccc(Br)cc4)C3=O)[C@H]2C(=O)N1Cc1ccccc1`, the inhibition is reported as -0.81% (inactive). In the case of `CSC1=NN(c2ccccc2)CN(c2ccccc2)N1C`, the inhibition is reported as 0.33% (inactive). In the case of `Cc1csc(SCC(=O)Nc2ccc(C)c(S(=O)(=O)N(C)C)c2)n1`, the inhibition is reported as 0.09% (inactive). For `O=C(CN1CCCC1)Nc1sc2c(c1C(=O)Nc1ccccc1)CCCC2`, the inhibition was 1.85% (inactive). With `c1ccc(Cn2nnc3c(NCC4CC4)ncnc32)cc1` the inhibition was 1.59% (inactive). For `CCc1nnc(NC(=O)c2ccco2)s1`, the inhibition was 1.93% (inactive). In the case of `Cc1ccccc1OS(=O)(=O)c1cccc([N+](=O)[O-])c1`, the inhibition is reported as 1.42% (inactive). With `Nc1ccc(S(=O)(=O)NC(=O)c2ccccc2)cc1` the inhibition was 1.24% (inactive). `CN(C)/C=C(/C(=O)c1ccc(F)cc1)S(=O)(=O)c1ccc(F)cc1` was tested, and the inhibition was 7.15% (active). `Cc1ccc(C=O)c([B-](F)(F)F)c1` was tested, and the inhibition was -0.38% (inactive). With `CCSc1nc2sc3c(c2c(=O)n1-c1ccc(C)cc1)CCN(C)C3` the inhibition was 0.31% (inactive). For `COc1ccc(/C=C2\SC(=N)N(c3ccc(F)cc3)C2=O)cc1`, the inhibition was -0.7% (inactive). For `CC(=O)Nc1ccc2c3c(ccc([N+](=O)[O-])c13)CC2`, the inhibition was -0.19% (inactive). For `CN(Cc1ccccc1)C(=O)c1cccc(C(=O)N(C)Cc2ccccc2)c1`, the inhibition was 0.91% (inactive). For `O=C(OCc1ccccc1)N1CCC2CC1c1ccc(-c3ccc4c(c3)OCO4)cc12` (centres undefined), the inhibition was 0.14% (inactive). With `Cc1nn(CC(=O)N2CCCCC2)c(=O)c2nn(-c3ccccc3)c(C)c12` the inhibition was 0.17% (inactive). `CCc1ccccc1NC(=O)CN1CCN(C(=O)c2cc(C3CC3)nn2-c2ccccc2)CC1` was tested, and the inhibition was -0.77% (inactive). With `O=C(Nc1ccccc1F)c1ccc2c(c1)OCO2` the inhibition was 4.59% (active). `C[C@H]1CN([C@@H](C)CO)C(=O)c2cc(-c3ccccc3F)cnc2O[C@H]1CN(C)C(=O)C1CCOCC1` was tested, and the inhibition was 1.09% (inactive). For `Cc1cc2ccccc2n1CCNC(=O)COc1ccc2ccccc2c1`, the inhibition was -0.5% (inactive). For `Cc1cc(Nc2ccc(Br)cc2)nc2ccccc12`, the inhibition was 5.55% (active). For `CC(OC(=O)c1cccc(S(=O)(=O)N2CCOCC2)c1)C(=O)NCC1CCCCC1` (centres undefined), the inhibition was 0.27% (inactive). In the case of `CC(C)C(=O)N1CCN(CCN=CC2=C(O)CC(c3ccco3)CC2=O)CC1` (centres undefined), the inhibition is reported as 5.43% (active) and 1.58% (inactive). `Cc1ccc(NC(=O)/C(=C\c2ccccc2)NC(=O)c2ccco2)cc1` was tested, and the inhibition was 0.33% (inactive). With `COc1ccc(N2CCN(C(=O)C3CCN(C(=O)c4ccccc4Cl)CC3)CC2)cc1` the inhibition was -0.89% (inactive). With `CC(C)(C)NC(=O)NCc1ccco1` the inhibition was 4.44% (active). In the case of `CCc1c(N=O)c(-c2ccccc2)n(O)[n+]1[O-]`, the inhibition is reported as 0.23% (inactive). For `CC1CCN(c2ccc3c(c2)S(=O)(=O)c2cc(C(=O)O)ccc2C3=O)CC1`, the inhibition was -0.21% (inactive). `O=C(CN1C(=O)NC2(CCCCCC2)C1=O)NC1CC1` was tested, and the inhibition was -0.19% (inactive). For `CNC(=O)c1ccc(CN(C)C(=O)c2cc(C3CC3)nc3c2cnn3C(C)C)cc1`, the inhibition was 0.25% (inactive). For `Cc1ccc(-c2ccc(CN3C(C(C)C)C(=O)N(Cc4cn(CCC5OCCO5)nn4)CCS3(=O)=O)cc2)cc1` (centres undefined), the inhibition was -1.47% (inactive). `Cc1cc(C)c2cc(C#N)c(N3CCNCC3)nc2c1` was tested, and the inhibition was 0.35% (inactive). For `Cc1ccc(Nc2nc(N)nc(CSc3nnc(C)s3)n2)cc1`, the inhibition was 4.29% (active). For `CCCCCCN1C[C@@H](O)[C@H](n2cc(COC(=O)c3ccccc3)nn2)C[C@@H]1c1ccc(Cl)cc1`, the inhibition was 0.09% (inactive). With `O=C1NC(Cc2ccccc2)c2nc3ccc(Br)cc3c(=O)n2-c2cc3ccccc3cc21` (centres undefined) the inhibition was 0.19% (inactive). In the case of `CC(=O)NC(Cc1c[nH]c2ccccc12)C(=O)O` (centres undefined), the inhibition is reported as 9.87% (active). In the case of `Cc1ccc(-c2csc(NC(=O)C3=COCCO3)n2)cc1C`, the inhibition is reported as -1.52% (inactive). In the case of `Cc1cc2c(c(=O)n1C)C(C(C)C)C(C#N)=C(N)O2` (centres undefined), the inhibition is reported as -0.55% (inactive). For `Cc1cccc(Nc2nc(-c3ccccc3)cs2)n1`, the inhibition was 7.24% (active). For `O=C(Nc1ccc(Sc2ccc(Br)cc2)cc1)c1ccco1`, the inhibition was -0.97% (inactive). `CCCNC(=O)C1CC(=O)N(c2ccc(OCc3ccccc3)cc2)C1` (centres undefined) was tested, and the inhibition was 2.8% (inactive). In the case of `N/C(=N\OS(=O)(=O)c1cccc([N+](=O)[O-])c1)c1ccncc1`, the inhibition is reported as 4.92% (active). In the case of `O=C(Nc1cccc(F)c1)N1C2CCC1CC(O)(c1cccnc1)C2` (centres undefined), the inhibition is reported as 0.14% (inactive). For `CCN(CC)C(=O)C1=C(C)N(Cc2ccc(C(C)(C)C)cc2)C(=O)C(CC(=O)NCc2cccc3ccccc23)C1` (centres undefined), the inhibition was -0.14% (inactive). For `COC(=O)c1c(NC(=O)CSc2nncs2)sc2c1CCCCC2`, the inhibition was -1.11% (inactive). With `O=S1(=O)CCN(Cc2ccccc2Cl)CC1` the inhibition was 0.98% (inactive). With `O=C(Cc1ccc([N+](=O)[O-])cc1)NCCS(=O)(=O)N1CCN(c2ccccc2)CC1` the inhibition was -0.22% (inactive). With `O=C(Nc1ncccc1O)c1ccc(C(=O)c2ccccc2)cc1` the inhibition was 10.6% (active). For `Cc1cccnc1CC(C)NC(=O)c1cc(COc2cncc(Cl)c2)on1` (centres undefined), the inhibition was 0.03% (inactive). For `Cc1nc2cc3c(cc2s1)OCO3`, the inhibition was 5.8% (active). In the case of `Cc1nonc1NC(=O)CSc1nc2ccccc2cc1C#N`, the inhibition is reported as 2.09% (inactive). For `C[C@H](CO)N1C[C@H](C)[C@@H](CN(C)Cc2ccc3c(c2)OCO3)OCc2cnnn2CCCC1=O`, the inhibition was 0.31% (inactive). With `CN1CCN(C(=O)CCc2nc(-c3ccc(Cl)cc3)no2)CC1` the inhibition was 5.55% (active). In the case of `CC(=O)c1ccc(OCC(=O)N(C)C2CCS(=O)(=O)C2)cc1` (centres undefined), the inhibition is reported as -0.31% (inactive). For `C#CCN(C[C@@H]1[C@@H](OC(=O)NC2CC2)[C@@H](OC(=O)NC2CC2)Cn2c(=O)ccc(=O)n21)S(=O)(=O)c1ccc(C)cc1`, the inhibition was -0.06% (inactive). For `O=C(NCc1nnnn1-c1ccc(Cl)cc1)c1ccc2c(c1)OCO2`, the inhibition was 0.46% (inactive). In the case of `CC1CN(C(=O)c2cccc(NS(=O)(=O)c3ccc(Br)cc3)c2)CC(C)O1` (centres undefined), the inhibition is reported as 0.52% (inactive). `O=C(NCC(F)(F)F)c1ccc(S(=O)(=O)NCCc2ccc3c(c2)OCCO3)cc1` was tested, and the inhibition was 1.37% (inactive). For `CCc1ccc(NC(=O)CN2C(=O)CSC2=O)cc1`, the inhibition was 1.29% (inactive). `CCc1ccc(C(=O)NN=C2CCCCCC2)s1` was tested, and the inhibition was 1.24% (inactive). In the case of `Nc1ccc2c(c1)C(O)c1ccc(Cl)cc1-2` (centres undefined), the inhibition is reported as 1.37% (inactive). `COc1ccc(N2C(=O)c3ccccc3NC2c2ccc(OC)c(CN3CCOCC3)c2)cc1` (centres undefined) was tested, and the inhibition was 3.5% (inactive). `Cc1ccc(NC(=O)c2ccco2)cc1` was tested, and the inhibition was 7.13% (active). In the case of `O=[N+]([O-])c1ccc(C(S(=O)(=O)Cc2ccccc2)S(=O)(=O)Cc2ccccc2)cc1`, the inhibition is reported as 1.99% (inactive). In the case of `CC(=O)Nc1ccccc1NC(=O)c1cc(C)cc(C)c1`, the inhibition is reported as 0.39% (inactive). For `O=C(CSc1nc2ccccc2s1)Nc1ccc(C(=O)O)cc1`, the inhibition was 4.73% (active). In the case of `CC(=O)Nc1c(-c2ccc(C)cc2)nc2ccc(Cl)cn12`, the inhibition is reported as 0.08% (inactive). For `CC(C)NC(=O)Nc1ccc2c(c1)C(=O)N([C@H](C)CO)C[C@H](C)[C@@H](CN(C)Cc1ccc(C(F)(F)F)cc1)OCCCC[C@@H](C)O2`, the inhibition was 0.43% (inactive). For `CCN(CC(=O)Nc1ccc(NC(C)=O)cc1)C(=O)C1CC(=O)N(c2ccc3c(c2)OCCO3)C1` (centres undefined), the inhibition was 0.46% (inactive). `Cc1ccccc1C#CC1=CC(=O)CC(C)(C)C1` was tested, and the inhibition was -0.14% (inactive). With `COC(=O)c1cccc(N(C(=O)CNC(=O)c2cccs2)C(C(=O)NCC2CCCO2)c2ccc(OC)c(OC)c2)c1` (centres undefined) the inhibition was 4.73% (active). For `COc1ccc(NC(=O)CN2C(=O)CSc3ccc(S(=O)(=O)N4CCC(C)CC4)cc32)cc1`, the inhibition was -0.82% (inactive). `Cc1ccc(S(=O)(=O)N2C[C@@H](C)[C@]3(C2)[C@H](O)[C@H](OC(=O)NCc2ccccc2)C[C@H]2C(=O)N(c4ccccc4)C(=O)[C@H]23)cc1` was tested, and the inhibition was 0.21% (inactive). For `CN1OC[C@@H]2CN(C(=O)c3ccc(-c4ccccc4)cc3)[C@H](c3ccc(-c4cccc(F)c4)cc3)C[C@@H]21`, the inhibition was -0.68% (inactive).
